For 13 compounds, outcome and Potency results are on record in PubChem BioAssay (Tox21).

Inconclusive results are not listed. Active and inactive are the calls of the source. Unless noted, the call rests on the fitted dose curve; in most records, active means well fitted curve in the direction sought with a large enough effect in the repeat runs; inconclusive means weak or mixed curves; inactive means no such curve, though single readings can be large; an effect the other way counts as inactive or inconclusive.

Experiment [1] can be described thus: qHTS assay to identify small molecule antagonists of the androgen receptor (AR) signaling pathway using the MDA cell line in the presence of 0.5 nM R1881 - cell viability counter screen (AID 1259242). Further: nearly all actives have a fitted effect of over 45% in size. The essentials:
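qHTS format. MDA-kb2 (MMTV-luc, AR/GR responsive) + cpd + 0.5 nM R1881 final, 16 hr 37C/0% CO2 → CellTiter-Fluor 30 min → fluorescence intensity.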

Experiment [2] deals with Estrogen receptor (Homo sapiens) (UniProt P03372). The experiment can be described thus: qHTS assay to identify small molecule antagonists of the estrogen receptor alpha (ER-alpha) signaling pathway using the BG1 cell line in the presence of 0.1 nM 17-beta-estradiol (AID 1259244). Further: nearly all actives have a fitted effect of over 50% in size. The method in brief: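 Reporter is a stably transfected luciferase under four estrogen responsive elements in VM7Luc4E2 cells expressing native full-length ER-alpha; inhibition of 0.1 nM (final) 17beta-estradiol-driven signal over 22 h is read by luminescence.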

Experiment [3] is described as follows: qHTS assay to identify small molecule HDAC inhibitors (AID 1259364).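 Further: wild-type HCT-116 cells with endogenous class I/II HDAC activity; top concentration of the series differs between compounds; nearly all actives have a fitted effect of over 45% in size.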 The essentials: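 Quantitative high-throughput format: overnight-seeded HCT-116 cells got compounds for 2 hr at 37C; HDAC-Glo I/II reagent added, 30 min RT, luminescence measured.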
Experiment [4] in a line: qHTS assay to identify small molecule HDAC inhibitors - cell viability counter screen (AID 1259365). Further: series mostly up to about 92 µM; nearly all actives have a fitted effect of over 50% in size. The method in brief: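 To flag cytotoxic hits, 1,500 wild-type HCT-116 cells per well, plated the day before, receive test compounds for 2hr at 37 C before CellTiter-Glo reagent and a luminescence read.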
A short description of experiment [5]: qHTS assay to identify small molecule agonists of the sonic hedgehog signaling (Shh) pathway - cell viability counter screen (AID 1259366). Further: nearly all actives have a fitted effect of over 50% in size. The method in brief:
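Fluorescence from CellTiter-Fluor reports live cells in this counter screen. NIH/3T3-derived Gli1-Luc reporter cells receive test compounds for 24hr at 37C; reagent goes in at 23hr.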

Experiment [6] can be described thus: qHTS assay to identify small molecule antagonists of the sonic hedgehog signaling (Shh) pathway - cell viability counter screen (AID 1259367). Further: nearly all actives have a fitted effect of over 55% in size. The essentials:
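Conditioned medium drove Shh signaling in 3T3 Gli1-Luc cells exposed to compounds at 37C and 5% CO2. Viability was determined from CellTiter-Fluor fluorescence, with reagent incubated 1 hr after 23 hr of treatment.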

The nature of experiment [7]: qHTS assay to identify small molecule agonists of the sonic hedgehog signaling (Shh) pathway (AID 1259368; calls by dose curve;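 further: NIH/3T3-derived 3T3Gli1-Luc cells carrying a stable Gli1-driven firefly luciferase reporter; series mostly up to about 92 µM; nearly all actives have a fitted effect of over 15% in size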). The essentials: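 Quantitative high-throughput format using a Gli1-driven firefly luciferase reporter line derived from NIH/3T3 cells. After a 24 hr compound treatment at 37 C and 5% CO2, luminescence reported Gli1 response element activity.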
The nature of experiment [8]: qHTS assay to identify small molecule antagonists of the sonic hedgehog signaling (Shh) pathway (AID 1259369; calls by dose curve; further: nearly all actives have a fitted effect of over 45% in size). The method in brief: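 Stable Gli1-Luc reporter NIH/3T3 clone; quantitative HTS in stimulated mode with conditioned medium. Luminescence measured after 24hr compound treatment at 37 C.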
In experiment [9] the target is Estrogen receptor beta (Homo sapiens) (UniProt Q92731). In words: qHTS assay to identify small molecule agonists of the estrogen receptor beta (ER-beta) signaling pathway (AID 1259377; active means well fitted activation curve with a large enough effect in the signal ratio in the repeat runs, not every such curve was filed as active; the % refers to the signal ratio). The essentials: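 Screening used GripTite ER-beta-UAS-bla cells held in 2% charcoal-stripped FBS medium. After overnight (16 hr) compound incubation at 37C, beta-lactamase activity was detected with a FRET substrate by fluorescence.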

Experiment [10] has the same target. In words: qHTS assay to identify small molecule antagonists of the estrogen receptor beta (ER-beta) signaling pathway (AID 1259378; active means well fitted inhibition curve with a large enough effect in the signal ratio in the repeat runs, not every such curve was filed as active; the % refers to the signal ratio). The method in brief: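 ER-beta-UAS-bla HEK293T (GripTite) cells in 2% charcoal-stripped FBS medium were preincubated 6 hr at 37C, dosed with compound, then stimulated with 1 nM E2 (final) for 16 hr; beta-lactamase reporter read by B/G FRET fluorescence after 2 hr substrate loading.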

A short description of experiment [11]: qHTS assay to identify small molecule agonists of the androgen receptor (AR) signaling pathway in the presence of an antagonist - cell viability counter screen (AID 1259379).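 Further: MDA-kb2 human breast cancer cells carrying an MMTV luciferase reporter; series mostly up to about 92 µM; nearly all actives have a fitted effect of over 25% in size.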 The method in brief: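 Nilutamide-containing (3.0uM final) MDA-kb2 cultures, 3,000 cells/well, were treated with compounds across 15 concentrations. After 16 hr at 37C with no CO2, cell viability was determined by CellTiter-Fluor fluorescence in the luciferase assay wells.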

Experiment [12] can be described thus: qHTS assay to identify small molecule agonists of the estrogen receptor beta (ER-beta) signaling pathway - cell viability counter screen (AID 1259380). Further: nearly all actives have a fitted effect of over 30% in size. Further: potency means the concentration at half of the fitted maximal effect. The essentials: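 Steps: plate ER-beta-UAS-bla HEK293T cells, rest 6 hr; add compounds in DMSO; incubate 16 hr at 37C, 5% CO2; add FRET substrate 2 hr; add CellTiter-Glo, wait 30 min at room temperature; read luminescence.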

Experiment [13] in a line: qHTS assay to identify small molecule antagonists of the estrogen receptor beta (ER-beta) signaling pathway - cell viability counter screen (AID 1259382). Further: series mostly up to about 92 µM; nearly all actives have a fitted effect of over 55% in size. The essentials: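 Viability is scored by CellTiter-Glo luminescence (30 min, room temperature) in ER-beta-UAS-bla HEK293T wells already read for reporter fluorescence. Compound exposure lasts 16 hr at 37C alongside 1nM 17-beta-estradiol in charcoal-stripped serum medium.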

The target in experiment [14] is Estrogen receptor (Homo sapiens) (UniProt P03372). The experiment can be described thus: qHTS assay to identify small molecule agonists of the estrogen receptor alpha (ER-alpha) signaling pathway in the presence of an antagonist (AID 1259383; calls by dose curve; further: top concentration of the series differs between compounds; nearly all actives have a fitted effect of over 15% in size). The essentials:
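Readout was ERE-driven luciferase luminescence in VM7Luc4E2 cells, which express full-length ER-alpha endogenously. Compounds were tested at 15 concentrations for 22hr alongside 10.0nM ICI-182,780 (final concentration).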

Experiment [15] concerns the target Thyrotropin receptor (Homo sapiens) (UniProt P16473). The experiment can be described thus: qHTS assay to identify small molecule antagonists of the thyroid stimulating hormone receptor (TSHR) signaling pathway (AID 1259385; calls by dose curve; further: nearly all actives have a fitted effect of over 20% in size). The essentials: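 TSHR-HEK293 cells were plated and held 18 h at 37C/5% CO2, then given compound plus Ro20-1724 and stimulated with TSH at 1.5 ng/mL final. After 30 min at room temperature, cAMP was detected with cAMP-d2/anti-cAMP-cryptate (1 h) by fluorescence.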

Experiment [16] can be described thus: qHTS assay to identify small molecule agonists of the estrogen receptor alpha (ER-alpha) signaling pathway in the presence of an antagonist - cell viability counter screen (AID 1259386).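 Further: series mostly up to about 92 µM; cells exposed to compounds for 22 h at 37 °C before the viability read; nearly all actives have a fitted effect of over 30% in size.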 The essentials:
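In this counter screen, compound effects on VM7Luc4E2 viability were tested in the presence of the antagonist ICI-182,780 at 10.0nM final. Compounds were dosed at 15 concentrations, exposure lasted 22hr, and the CellTiter-Fluor signal was read.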

A short description of experiment [17]: qHTS assay to identify small molecule agonists or antagonists of the thyroid stimulating hormone receptor (TSHR) signaling pathway - wild type cell line counter screen (AID 1259384; calls by dose curve). The method in brief: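 Wild-type HEK293 cells were plated 18 h at 37 C/5% CO2, pin-dosed with compound plus Ro20-1724 medium, held 30 min at room temperature, then given cAMP-d2 and anti-cAMP-cryptate; fluorescence was read after 1 h. Fifteen concentrations, triplicate.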

Thyrotropin receptor (Homo sapiens), sequence (P16473 whole entry, looked up): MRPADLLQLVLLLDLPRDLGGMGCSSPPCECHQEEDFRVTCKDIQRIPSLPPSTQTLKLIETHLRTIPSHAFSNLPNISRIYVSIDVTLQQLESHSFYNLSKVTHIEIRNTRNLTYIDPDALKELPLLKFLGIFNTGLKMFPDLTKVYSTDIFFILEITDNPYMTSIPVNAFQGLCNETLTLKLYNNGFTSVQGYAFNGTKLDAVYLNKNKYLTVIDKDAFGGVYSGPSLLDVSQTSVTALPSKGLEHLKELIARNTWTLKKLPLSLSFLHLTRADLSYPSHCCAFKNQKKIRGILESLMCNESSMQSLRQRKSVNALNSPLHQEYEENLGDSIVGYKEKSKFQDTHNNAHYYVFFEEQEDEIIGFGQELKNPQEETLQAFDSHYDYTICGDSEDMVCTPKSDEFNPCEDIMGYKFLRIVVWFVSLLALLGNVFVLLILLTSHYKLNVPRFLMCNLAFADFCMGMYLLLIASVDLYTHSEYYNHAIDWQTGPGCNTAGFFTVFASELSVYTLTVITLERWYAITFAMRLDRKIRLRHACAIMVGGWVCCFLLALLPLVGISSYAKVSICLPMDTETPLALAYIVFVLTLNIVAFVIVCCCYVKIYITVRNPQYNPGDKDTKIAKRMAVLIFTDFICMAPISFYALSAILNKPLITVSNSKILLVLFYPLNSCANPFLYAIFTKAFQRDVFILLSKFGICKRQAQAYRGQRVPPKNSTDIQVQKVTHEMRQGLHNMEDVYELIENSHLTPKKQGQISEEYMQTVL
Estrogen receptor (Homo sapiens), sequence (P03372 whole entry, looked up): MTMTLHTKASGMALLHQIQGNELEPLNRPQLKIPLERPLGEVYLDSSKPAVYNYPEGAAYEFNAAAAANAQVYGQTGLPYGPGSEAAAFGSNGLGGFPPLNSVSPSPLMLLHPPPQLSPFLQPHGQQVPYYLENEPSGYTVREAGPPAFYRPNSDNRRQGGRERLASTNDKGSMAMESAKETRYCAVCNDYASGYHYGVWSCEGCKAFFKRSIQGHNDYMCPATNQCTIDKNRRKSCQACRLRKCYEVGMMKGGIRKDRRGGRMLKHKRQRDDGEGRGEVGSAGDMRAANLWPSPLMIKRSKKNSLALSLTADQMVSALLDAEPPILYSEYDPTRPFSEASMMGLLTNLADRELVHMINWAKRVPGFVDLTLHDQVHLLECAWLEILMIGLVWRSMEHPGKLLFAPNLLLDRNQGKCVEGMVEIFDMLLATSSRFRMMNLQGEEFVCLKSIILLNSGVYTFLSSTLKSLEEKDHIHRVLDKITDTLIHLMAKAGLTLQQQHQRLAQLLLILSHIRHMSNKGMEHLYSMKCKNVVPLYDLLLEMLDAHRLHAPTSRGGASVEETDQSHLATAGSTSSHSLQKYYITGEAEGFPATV
Estrogen receptor beta (Homo sapiens), sequence (Q92731 whole entry, looked up): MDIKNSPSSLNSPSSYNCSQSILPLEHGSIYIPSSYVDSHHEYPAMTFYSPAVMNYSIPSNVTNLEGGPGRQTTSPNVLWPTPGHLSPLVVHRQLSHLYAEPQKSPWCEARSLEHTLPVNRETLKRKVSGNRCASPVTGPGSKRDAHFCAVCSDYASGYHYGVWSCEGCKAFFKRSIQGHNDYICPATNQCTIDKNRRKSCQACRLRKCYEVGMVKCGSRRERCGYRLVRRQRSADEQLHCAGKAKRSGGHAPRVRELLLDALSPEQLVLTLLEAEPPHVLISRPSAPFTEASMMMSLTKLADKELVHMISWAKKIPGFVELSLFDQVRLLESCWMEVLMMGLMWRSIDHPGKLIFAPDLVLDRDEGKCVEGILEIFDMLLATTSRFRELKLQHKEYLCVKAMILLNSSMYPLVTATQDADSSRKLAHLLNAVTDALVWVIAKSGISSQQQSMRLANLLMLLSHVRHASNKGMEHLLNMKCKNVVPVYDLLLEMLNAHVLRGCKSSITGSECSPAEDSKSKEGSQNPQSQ

In the case of `CCCCc1c(C)nc(NCC)[nH]c1=O`, the result in [1], in experiment [4], in [7] and in [9] was inactive. Besides, the Potency result in experiment [2], in [3], in experiment [5], in experiment [6], in [8] and in experiment [10] was “inactive” each time. Moreover, the Potency entry in [11], in [12], in [13], in [14], in [15] and in [16] was “inactive” throughout.
As to `ClCC(Cl)(Cl)Cl`, the outcome in experiment [1], in [4], in experiment [7] and in experiment [9] was inactive. Also, the Potency entry in experiment [2], in experiment [3], in experiment [5], in [6], in [8] and in experiment [10] was “inactive” in each case. For the same compound, the Potency entry in [11], in [12], in [13], in [14] and in [16] was “inactive” throughout.
With `O=P(O)(Oc1ccccc1)Oc1ccccc1`, the outcome in [1], in experiment [4], in experiment [7] and in experiment [9] was inactive. Besides, the Potency result in experiment [2], in experiment [3], in experiment [5], in [6], in [8] and in experiment [10] was “inactive” throughout. In addition, the Potency result in experiment [11], in [12], in experiment [13], in experiment [14], in experiment [17] and in [16] was “inactive” in each case.
On to `C1CCC(C2CCCCC2)CC1`, for which the outcome in experiment [1], in experiment [4], in [7] and in experiment [9] was inactive. Further, the Potency result in experiment [2], in experiment [3], in experiment [5], in [6], in [8] and in [10] was “inactive” each time. Besides, the Potency result in [11], in experiment [14], in [17], in experiment [15] and in [16] was “inactive” each time. Besides, the Potency in experiment [12] is 38.6 µM (active).
`C[N+](C)=CCl`: the result in [1], in [4], in experiment [7] and in [9] was inactive. Also, the Potency entry in [2], in experiment [3], in experiment [5], in experiment [6], in experiment [8] and in [11] was “inactive” throughout. Besides, the Potency entry in experiment [12], in experiment [13], in experiment [14], in experiment [17], in experiment [15] and in [16] was “inactive” throughout.
For the compound `CNNC`, the result in experiment [1], in experiment [4] and in experiment [7] was inactive. The Potency entry in [2], in [3], in [5], in experiment [6], in experiment [8] and in experiment [10] was “inactive” in each case. Moreover, the Potency entry in experiment [11], in experiment [12], in experiment [13], in experiment [14] and in experiment [16] was “inactive” in each case.
As for `CS(=O)(=O)c1cc(C(F)(F)F)ccc1C(=O)c1cnoc1C1CC1`, the result in experiment [1], in [4] and in experiment [7] was inactive. Also, the Potency entry in experiment [2], in [3], in experiment [5], in [6], in [8] and in experiment [10] was “inactive” throughout. The Potency result in experiment [11], in experiment [12], in experiment [13], in experiment [14], in [15] and in experiment [16] was “inactive” each time.
As for `CC1(C)C(=O)NC(=O)NC1=O`, the result in experiment [1], in [4], in [7] and in [9] was inactive. Besides, the Potency result in experiment [2], in [3], in experiment [5], in experiment [6], in experiment [8] and in [10] was “inactive” throughout. The Potency entry in experiment [11], in experiment [12], in experiment [13], in [14], in experiment [17] and in experiment [15] was “inactive” in each case. For the same compound, the Potency entry in experiment [16] is “inactive”.
As to `Oc1c(Cl)cccc1Cl`, the result in experiment [1], in [4] and in [7] was inactive. In addition, the Potency result in experiment [2], in experiment [3], in [5], in experiment [6], in experiment [8] and in [10] was “inactive” each time. For the same compound, the Potency entry in experiment [11], in [12], in experiment [13], in experiment [14], in experiment [17] and in experiment [15] was “inactive” throughout. Moreover, the Potency result in experiment [16] was “inactive”.
For the compound `OCCSCSCCO`, the result in experiment [1], in experiment [4], in [7] and in [9] was inactive. Moreover, the Potency entry in [2], in experiment [3], in experiment [5], in experiment [6], in experiment [8] and in experiment [10] was “inactive” each time. For the same compound, the Potency result in experiment [11], in [12], in experiment [13], in [14], in [17] and in experiment [16] was “inactive” in each case.
For `CCOc1nc(C(Cl)(Cl)Cl)ns1`, the outcome in experiment [1], in experiment [4], in experiment [7] and in experiment [9] was inactive. Also, the Potency result in experiment [2], in [3], in [5], in experiment [6], in experiment [8] and in experiment [10] was “inactive” in each case. Further, the Potency result in experiment [11], in [13], in experiment [14], in [15] and in experiment [16] was “inactive” in each case.
For `CCOP(=S)(OCC)Oc1cc(-c2ccccc2)on1`, the outcome in [1], in [4], in experiment [7] and in [9] was inactive. In addition, the Potency result in [2], in [3], in experiment [5], in [6], in experiment [8] and in experiment [10] was “inactive” each time. The Potency entry in experiment [11], in experiment [12], in experiment [13], in experiment [14], in experiment [17] and in experiment [16] was “inactive” in each case.
As to `O=NN1CCN(N=O)CC1`, the result in experiment [1], in experiment [4] and in experiment [7] was inactive. Further, the Potency entry in experiment [2], in [3], in experiment [5], in [6], in [8] and in experiment [10] was “inactive” in each case. The Potency entry in experiment [11], in [12], in [13], in experiment [14], in [17] and in experiment [16] was “inactive” each time.
